From PubChem
Compounds with a hit are over-represented: about 4.6% of the library has one in this group of screens.
Wee1 degr inh – Wee1 degradation inhibitors, primary screen, cell-based, HeLa, Wee1K328M-luciferase, luminescence | HeLa Luc-Wee1K328M stability; 100% = proteasome inhibitor MG132 effect | hit rate 1.2% among 220,000 | reporter increase, % at 5 µM | Wee1-like protein kinase (Homo sapiens), P30291;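 active = activation above the mean of all tested compounds plus 3 SD, set per screening run, cut at about 8.8% in these data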;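 also: cells exposed to compound for 20 h before luminescence read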
Target sequence (P30291 whole entry K328M): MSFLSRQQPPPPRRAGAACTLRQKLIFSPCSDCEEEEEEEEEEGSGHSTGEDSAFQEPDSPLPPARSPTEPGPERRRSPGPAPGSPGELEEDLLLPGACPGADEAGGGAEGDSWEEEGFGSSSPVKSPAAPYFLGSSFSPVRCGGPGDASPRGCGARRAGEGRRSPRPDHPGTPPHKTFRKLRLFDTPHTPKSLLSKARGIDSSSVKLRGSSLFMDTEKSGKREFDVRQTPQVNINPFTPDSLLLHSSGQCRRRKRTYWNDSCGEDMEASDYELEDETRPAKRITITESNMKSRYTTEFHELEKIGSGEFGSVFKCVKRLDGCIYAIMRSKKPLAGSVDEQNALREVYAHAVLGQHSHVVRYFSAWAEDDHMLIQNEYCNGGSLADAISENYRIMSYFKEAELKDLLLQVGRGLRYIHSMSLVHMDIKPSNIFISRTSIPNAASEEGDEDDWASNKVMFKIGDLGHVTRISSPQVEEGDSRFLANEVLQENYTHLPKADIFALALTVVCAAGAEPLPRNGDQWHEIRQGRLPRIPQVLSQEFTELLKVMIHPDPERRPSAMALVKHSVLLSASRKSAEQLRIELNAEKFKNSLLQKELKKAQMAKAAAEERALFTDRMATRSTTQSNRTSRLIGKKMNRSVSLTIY
hgDAF12 agonist – H. glycines DAF-12 receptor agonists, primary screen, cell-based, luminescence, HEK293, GAL4 fusion, UAS-luciferase | HEK293 GAL4-hgDAF12 UAS-luciferase reporter, agonist luminescence; normalized to butyrate control | activation, % at 6.8 µM | hit rate 1.8% among 370,000 | AID 687014, 2013;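 active = activation above a cutoff set at the mean of all screened compounds plus 3 SD, cut at about 10% in these data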
ssDAF-12 act – S. stercoralis DAF-12 nuclear receptor activators, primary screen, cell-based, luminescence, HEK293, GRIP1 co-expression, lit1-tk-luc | Nuclear hormone receptor DAF-12 (Strongyloides stercoralis) | HEK293 ssDAF-12/GRIP1 lit1-tk-luc reporter; % of 3 µM dafachronic acid response | activation, % at 6.8 µM | hit rate 1% among 370,000 | AID 652126, 2013;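 active = activation above the mean over all tested compounds plus 3 SD, cut at about 0.9% in these data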
DAX1 inh-1 – DAX1 (NR0B1) inhibitors on StAR promoter, primary screen, cell-based, luminescence, SF-1 (NR5A1), full-length DAX-1. AID 652010, 2013. inhibition, % at 6.8 µM. hit rate 1.1% among 370,000. HEK293T StAR-luciferase reporter, SF-1/DAX-1 repression relief;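 active = inhibition above the mean over all tested compounds plus 3 SD, cut at about 3.6% in these data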;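 also: higher inhibition means more luminescence from relief of DAX-1 repression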
DAX1 inh-2 – DAX1 (NR0B1) inhibitors, primary screen, cell-based, HEK293, Gal4-DAX1, luciferase luminescence | hit rate 0.99% among 340,000 | Nuclear receptor subfamily 0 group B member 1 (Homo sapiens), P51843 | inhibition, % at 6.75 µM | HEK293 Gal4-DAX1 luciferase reporter;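 active = inhibition above the mean over all tested compounds plus 3 SD, cut at about 4.2% in these data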;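 also: inhibition shows as a rise in luminescence from relieved DAX1 repression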
hcDAF-12 act – H. contortus DAF-12 nuclear receptor activators, primary screen, cell-based, luminescence, HEK293, lit1-tk-luc reporter; HEK293 hcDAF-12 lit1-tk-luc reporter; 0% DMSO, 100% Δ7-dafachronic acid; activation, % at 6.8 µM; hit rate 1.4% among 370,000; AID 652067, 2013;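 active = activation above the mean of all tested compounds plus 3 SD, cut at about 5.5% in these data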
Large screens that a line does not name were inactive; ! = not confirmed by another sample.

CC(C)Sc1nc(SCC(=O)NCc2ccco2)c2c3c(sc2n1)COC(C)(C)C3	Wee1 degr inh 9.8
O=C(Nc1nnc(-c2cccs2)o1)c1cc(-c2ccccc2)nc2ccccc12	Wee1 degr inh 9.5
COC(=O)c1ccc(N2CCN(CC(=O)c3ccc(C)cc3)CC2)c([N+](=O)[O-])c1	hcDAF-12 act 6.0 (no result: Wee1 degr inh)
Nn1c(SCc2c(F)cccc2F)nnc1-c1ccccn1	DAX1 inh-2 24
O=C1C2C3CCC(O3)C2C(=O)N1c1cccc(O)c1 (centres undefined)	ssDAF-12 act 0.9 (no result: Wee1 degr inh)
O=C1COc2ccc(C(=O)COC(=O)Cc3ccccc3F)cc2N1	none
c1ccc(-n2cnnc2SCc2nc3ccccc3s2)cc1	ssDAF-12 act 1.0
CCN(CC)c1ccc(C=Nn2c(-c3ccc(F)cc3)n[nH]c2=S)c(O)c1	none (no result: Wee1 degr inh, DAX1 inh-2)
Cc1ccc(OCCOc2ccc(Cl)cc2Cl)c(Br)n1	hgDAF12 agonist 12 (no result: Wee1 degr inh, DAX1 inh-1, DAX1 inh-2)
O=C(NC(=S)N(CCO)Cc1ccccc1)c1ccc(S(=O)(=O)N2CCCC2)cc1	ssDAF-12 act 2.0
COc1cc(OC)cc(C(=O)NNC(=S)Nc2ccccc2OC)c1	none
CC1CCCC(C)N1C(=O)c1cc(-c2ccc(Cl)c(Cl)c2)on1 (centres undefined)	none
COc1ccc(NC(=O)O/N=C/c2ccc(N(C)C)cc2)cc1	none (no result: Wee1 degr inh)
COc1ccc2nc(SCC(=O)NC(C)(C)C)[nH]c2c1	none
O=C(OCc1c(-c2ccccc2)ncc2ccccc12)c1cccc(Br)c1	none (no result: Wee1 degr inh)
Cc1csc(NC(=O)c2cc3c(s2)CCCCC3)n1	none
Cc1onc(-c2ccccc2)c1C(=O)NN1CCOCC1	none (no result: Wee1 degr inh)
CCCCn1c(N)c(N(CCOC)C(=O)c2cc(-c3ccccc3)nc3ccccc23)c(=O)[nH]c1=O	DAX1 inh-2 7.0 (no result: Wee1 degr inh)
COC(=O)c1sccc1NC(=O)c1cc(-c2ccc(C)cc2)nc2ccccc12	ssDAF-12 act 1.1
O=C(NC(=S)NCc1nc2ccccc2[nH]1)c1ccc(F)cc1	hgDAF12 agonist 10.5
Cc1ccc(S(=O)(=O)N(C)c2ccc(C(=O)NCCc3ccccc3)cc2)cc1	ssDAF-12 act 0.9 (no result: Wee1 degr inh)
O=C(O)c1ccc(C=NNC(=O)c2ccccc2NS(=O)(=O)c2cccs2)cc1	DAX1 inh-1 3.7 (no result: Wee1 degr inh)
Cc1cc(C)c(NC(=O)CCCC(=O)O)c(Cl)c1	none
Clc1ccc(Cl)c(-c2nn3c(COc4ccccc4)nnc3s2)c1	ssDAF-12 act 1.4
COc1ccccc1C(=O)NNC(=O)C(=O)NC1CCCCC1	none (no result: Wee1 degr inh)
COc1cccc(N2CCN(C(=O)CSc3nc4ncccc4[nH]3)CC2)c1	none (no result: Wee1 degr inh, DAX1 inh-2)
Cc1ccc(Cl)cc1N(CC(=O)Nc1cccc(N(C)S(C)(=O)=O)c1)S(C)(=O)=O	ssDAF-12 act 1.1
Cc1noc(C)c1CSc1nc2ccccc2[nH]1	none
CN(Cc1ccccc1)C(=O)OCc1cn(Cc2cccc(F)c2F)nn1	none (no result: Wee1 degr inh, DAX1 inh-2)
COc1cc(NC(=O)c2nnn(Cc3ccc(SC)cc3)c2N)cc(OC)c1	DAX1 inh-2 4.2
O=C(CSc1nnc(SCc2cccc3ccccc23)s1)N/N=C/c1c[nH]c2ccccc12	ssDAF-12 act 1.4
O=C(c1ccccc1)N1CCN(c2ccc([N+](=O)[O-])c(NCC3CCCO3)c2)CC1 (centres undefined)	Wee1 degr inh 10.7
Cc1c(N2C(=O)c3ccc(F)cc3C2=O)c(=O)n(-c2ccccc2)n1C	Wee1 degr inh 9.6
CCCCOc1ccc(C(=O)NCC(=O)NCCOc2ccccc2)cc1	none (no result: Wee1 degr inh)
Cc1ccc(C(C)C)c(OCCCCCN2CCOCC2)c1	none (no result: Wee1 degr inh)
C=CCc1cccc(CNc2nc3ccccc3n2CCC)c1O	DAX1 inh-2 4.7
CCN(CC)CCCn1c2c(c(SCC(=O)Nc3nc(C)cs3)nc1=O)CCC2	none (no result: Wee1 degr inh)
Cc1cc(C(=O)CN2C(=O)NC3(CCCCCC3)C2=O)c(C)n1C	none (no result: Wee1 degr inh)
CC(/C=N/NC(=O)c1ccccc1C)=C\c1ccccc1	none (no result: Wee1 degr inh, DAX1 inh-2)
COc1ccc(S(=O)(=O)NNC(=O)c2cc3cc4ccccc4nc3s2)cc1	none
N/C(=N/O)C(c1ccccc1)c1ccccc1	hcDAF-12 act 5.8
COCc1cccc(-c2csc(C(C)(O)c3cccc(OC)c3)n2)c1 (centres undefined)	none (no result: Wee1 degr inh, DAX1 inh-2)
Cc1cccc(C)c1NC(=S)/C(=C(\[O-])c1cccs1)[n+]1ccccc1	hcDAF-12 act 5.8
COC(=O)C1CCN(C2CN(Cc3ccc(F)cc3)S(=O)(=O)C2)CC1 (centres undefined)	none (no result: Wee1 degr inh, DAX1 inh-2)
COc1ccc(NC(=O)c2ccco2)cc1NC(=O)COc1ccccc1[N+](=O)[O-]	DAX1 inh-2 4.6 (no result: Wee1 degr inh)
COc1cc2c(cc1OC)C(C)=NC1(CCCCC1)C2	DAX1 inh-2 4.6
CN=C1S/C(=C/c2cn(CC(=O)OC)c3ccccc23)C(=O)N1C	ssDAF-12 act 1.7
O=C(Nc1nc2ccc(F)cc2s1)c1ccc(N2CCCC2=O)cc1	DAX1 inh-1 4.2 (no result: Wee1 degr inh)
O=C(Nc1ccc(Br)cc1)c1ccc2c(c1)OCO2	hgDAF12 agonist 13, hcDAF-12 act 6.5 (no result: Wee1 degr inh)
COc1cccc(C(=O)NOCc2ccccc2)c1OC	DAX1 inh-1 4.4 (no result: Wee1 degr inh)
CCc1ccc(S(=O)(=O)Nc2cc(SCC(=O)O)c(O)c3ccccc23)cc1	none
COCCCNC(=O)c1ccccc1Oc1ccccc1	Wee1 degr inh 14
CCCCOc1ccc(C(=O)NCC(=O)N2CCN(C/C=C/c3ccccc3)CC2)cc1	none (no result: Wee1 degr inh)
O=C(CCSCCc1ccccn1)Nc1cc(F)ccc1F	none
CC(C)c1ccc(C2OCCCO2)cc1	none (no result: Wee1 degr inh)
